From PubChem BioAssay AID1259240 (Keith Lab, Institute of Cancer Science, University of …, 2017)
The source made the active and inactive calls. No stated cut-off is given here; in the data, active means fold change mostly below about -2 (no sharp cut-off); inactive means mostly above about -1.8.

Assay: TERT promoter activity modulators, primary screen, cell-based, luciferase reporter, human (AID 1259240)
Details: A2780 TERT promoter luciferase reporter, 16 h; at 20 µM, fold versus average of vehicle-only wells

Row | SMILES | fold change | outcome
1 | CC(C)(C)NC(=O)CSc1nc(-c2ccc(F)cc2)cc(C(F)(F)F)n1 | -1.59 (inactive) | 
2 | COC(=O)c1nc2n(n1)C(c1cccc(Br)c1)C1=C(CCCC1=O)N2 (centres undefined) |  | inactive
3 | Cn1nc(-c2ccc(C(=O)N3CCCC3)cc2)c2ccccc2c1=O | 1.06 (inactive) | 
4 | Cc1nn(-c2cc(N3CCCCC3)ccc2N)c(=O)c2ccccc12 | -1.45 (inactive) | 
5 | CC(=O)c1cc2c(cc1NC(=O)c1cc(C)nn1-c1ccccc1)OCO2 | -1.17 (inactive) | 
6 | O=C(O)Cn1c(O)c(C2=c3ccccc3=NC2=O)sc1=S |  | inactive
7 | O=C(CCCCn1c(=O)[nH]c2ccsc2c1=O)NCCc1c[nH]c2ccccc12 | -2.16 (active) | 
8 | COc1nnc(-c2ccc(N3CCCCC3)c(N)c2)c2ccccc12 | -1.98 (inactive) | 
9 | CCOC(=O)C1CCCN(c2c(OCC)c(=O)c2=O)C1 (centres undefined) | 1.23 (inactive) | 
10 | Fc1ccc(OCc2nc(-c3ccc(-n4cccc4)cc3)no2)cc1 | -1.22 (inactive) | 
11 | CCOC(=O)C1=C(CS(=O)(=O)c2ccc(C)c(C)c2)NC(=O)NC1c1ccc(O)c(OC)c1 (centres undefined) | 1.22 (inactive) | 
12 | O=C1C2C(c3cccs3)NC(Cc3ccccc3)(C(=O)O)C2C(=O)N1c1ccc(F)cc1 (centres undefined) | -1.06 (inactive) | 
13 | Cc1nc(SCC(=O)N2CCCC2)c2c(=O)n(C)c(=O)n(C)c2n1 | 1.5 (inactive) | 
14 | O=C(Cc1ccc(NC2=NC3CS(=O)(=O)CC3S2)cc1)NCc1ccco1 (centres undefined) | -1.32 (inactive) | 
15 | O=C(Cn1c(=O)n(CC(=O)NC2CCCC2)c(=O)c2ccccc21)Nc1cccc(F)c1 | 1.16 (inactive) | 
16 | CCOC(=O)C1CCN(c2cc(C)c(C#N)c3nc4ccccc4n23)CC1 | -2.16 (active) | 
17 | CSCCC(C(=O)O)N1C(=O)/C(=C/c2cccnc2)SC1=S (centres undefined) | -1.77 (inactive) | 
18 | O=C(Cn1c(=O)oc2cc(S(=O)(=O)N3CCc4ccccc43)ccc21)NC1CCCC1 | -1.1 (inactive) | 
19 | O=c1/c(=C/c2ccco2)sc2nc(-c3ccccc3Br)nn12 | 1.48 (inactive) | 
20 | Cc1cc(NS(=O)(=O)c2ccc(NC(=O)[C@@H]3CCCC[C@@H]3C(=O)O)cc2)no1 | -1.94 (inactive) | 

Row | SMILES | fold change | outcome
21 | CC1CCCCN1c1nnc(NC(=O)Cn2c(=O)oc3ccccc32)s1 (centres undefined) | 1.11 (inactive) | 
22 | CCCCNc1nc2c(c(=O)[nH]c(=O)n2C)n1CCO | -1.67 (inactive) | 
23 | O=C(NCc1ccccc1Cl)c1c(-n2cccc2)sc2c1CCC2 | -1.05 (inactive) | 
24 | C=CCn1c(Oc2ccc(C(=O)OC)cc2)nc2c1c(=O)n(C)c(=O)n2C | -2.04 (active) | 
25 | Cc1cc(=O)oc2c1c(C)nn2-c1ccc(C(=O)O)cc1 | -2.62 (active) | 
26 | Cc1ccc2nc(Cl)c3nncn3c2c1 | 1.44 (inactive) | 
27 | Cc1ccc(Cl)cc1N1C(=O)Nc2ccccc2N1O | -1.07 (inactive) | 
28 | Cn1c2ccccc2c2cnn(CC(=O)N3CCN(C4CCCCC4)CC3)c(=O)c21 | -1.05 (inactive) | 
29 | O=C(NCCCN1CCCCC1)C1CCC(CNS(=O)(=O)c2cccc3nsnc23)CC1 (centres undefined) | -1.15 (inactive) | 
30 | COc1cc(-c2nc3cnccn3c2NC2CCCCC2)ccc1O |  | inactive
31 | c1cc2nncn2nc1N1CCN(C2CCCCC2)CC1 | -1.21 (inactive) | 
32 | COc1cc2[nH]c(=O)n(CC3CCCO3)c(=O)c2cc1OC (centres undefined) | 1.01 (inactive) | 
33 | O=C(COc1ccc(Cl)cc1)Nc1ccc2nc3n(c(=O)c2c1)CCCCC3 | -1.27 (inactive) | 
34 | CN(C)C(=O)c1ccc2c(c1)n(C)c(=O)n2C | 1.05 (inactive) | 
35 | O=C(CSc1nc(-c2ccco2)cc(C(F)(F)F)n1)N1CCSCC1 | -1.96 (inactive) | 
36 | COC(=O)CN1C(=O)CN(c2nc(C)cc(C)n2)C1=O | -1.08 (inactive) | 
37 | Cc1nnc2ccc(N3CCC(C)CC3)nn12 | 1.03 (inactive) | 
38 | Cc1ccc(CN2C(=O)C(C(C)C(=O)NCC3CCCO3)Sc3ccccc32)cc1 (centres undefined) | -1.61 (inactive) | 
39 | COc1ccc(-c2n[nH]c3c2C(c2ccccc2)NC3=O)cc1 (centres undefined) | -1.24 (inactive) | 
